HCMV antiviral: human cytomegalovirus inhibition | HFF cells, HCMV-luciferase reporter, 72 h; active compounds read low | activity change, negative = inhibition, % at 57.5 µM | 410,000 tested, 4.5% active | AID 1259415; in the data active = activity change below about -60%; inconclusive = no clear call, values can overlap the other calls; inactive = above about -39%
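HFF cells seeded 16 h at 37C, treated with compounds, infected with luciferase-reporter HCMV at MOI 1 PFU/cell; luciferase read at 72 h post infection, normalized to buffer-only and Salinomycin controls.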
Marburg entry inh: inhibitors of Marburg virus binding or cell entry; AID 540276; 300,000 tested, 1.8% active; Potency, µM (series often up to 37.8 µM), for the others: at the highest dose activity change, negative = inhibition, most hits filed as inhibitors; Marburg virus pseudotyped entry inhibition, cell reporter; calls by dose curve; tested in HEK293 cells; also: potency is read from the fitted curve at half-maximal effect
FMDV inh: blocks foot and mouth disease virus | FMDV antiviral cell-based qHTS | Potency, µM (titrated, usually from 57.9 µM), for inactives: at the top dose activity change, negative = inhibition, actives largely listed as inhibitors | 410,000 tested, 1.2% active | AID 1159524; calls by dose curve; tested in HEK293T cells; also: read-out not given here; potency is read from the fitted curve at half-maximal effect; nearly all actives have a fitted effect of over 45% in size
Lassa entry inh: blocks Lassa virus binding to or entry into cells; 300,000 tested, 1.2% active; Lassa virus pseudotype entry inhibition, cell reporter; Potency, µM (titrated, usually from 37.9 µM), without a hit: at the highest dose activity change, negative = inhibition, usual class: inhibitors; calls by dose curve; tested in HEK293 cells; also: potency is read from the fitted curve at half-maximal effect; nearly all actives have a fitted effect of over 50% in size
The depositor's hits bear a star; ? = inconclusive; . = not tested or not shown; + = active, no number; [ ] = dose if it differs, or a comment. Rows were chosen to be rich in hits. Some 6.2% of all compounds tested hit in one or more screens of this group. % is scaled to controls: 0 for no effect and ±100 for the full control effect.

SMILES	HCMV antiviral	Marburg entry inh	FMDV inh	Lassa entry inh
CN(Cc1cccc(Cl)c1Cl)C(=O)c1ccccc1SCC(=O)N1CCCC1	-5	?	2%	-23%
Nc1c(Cl)ncnc1N/N=C/c1ccccn1	-99*	?	-10%	2.5µM*
CC1CC[C@@]23CCC4(C)[C@@]5(C)CCC6C(C)(C)C(=O)CC[C@@]6(C)C5C=C[C@@]4(OC2=O)C3C1C (some centres not stated)	.	.	-2%	.
CCc1cc2c(=O)c(-c3ccc4c(c3)OCCO4)coc2cc1OS(C)(=O)=O	?	5.6µM*	-1%	?
COc1ccc(CCNC(=S)Nc2ccc(C)cc2C)cc1	-76*	22%	16%	-1%
CC(C)(C)OC(=O)NCc1ccc(CNC(=O)c2nc[nH]c2C(=O)NCc2ccccc2)cc1	0	.	?	.
CC1CCCCC12NC(=O)N(CC(=O)NCc1ccc3c(c1)OCO3)C2=O (configuration not stated)	-80*	0%[46.1 µM]	8%	6%
Cc1nc(NCc2ccco2)c2c(C)c(C)sc2n1	-105*	?	?	8%
Brc1ccc(-c2csc(Nc3nc(-c4ccc(Br)cc4)cs3)n2)cc1	-87*	-18%[46.1 µM]	-1%	-12%[46.1 µM]
CCOC(=O)c1cnc2c(ccc3ccccc32)c1Nc1cccc(Cl)c1	30	.	-19%	18%[46.1 µM]
Cc1ccc2c(c1)C1CN(C)CCC1N2Sc1ccccc1[N+](=O)[O-] (configuration not stated)	-9	?	?	7.1µM*
CCCCCCn1c(=O)c(C(=O)Nc2ncccc2O)c(O)c2ccccc21	-73*	.	-18%	.
CCOC(=O)c1cccn1C1C(=O)N(Cc2ccc(Cl)nc2)c2c(F)cccc21 (configuration not stated)	-5	.	.	.
Nc1c(Cl)ncnc1N/N=C/c1ccnc2ccccc12	-14	0%	16%	3%
CCc1cccc(CC)c1NC(=S)NCCc1c(C)[nH]c2ccc(C)cc12	-93*	?	4%	?
O=C(CCl)N(c1ccccc1)c1ccccc1	-98*	?	14µM*	?
O=c1cc(-c2ccccc2)oc2cc(O)c(O)cc12	.	.	12%	.
COc1cc(/C=C/c2nc3ccccc3c(=O)n2-c2ccccc2O)ccc1O	-83*	?	-24%	?
COC(=O)C(NC(=O)OCc1ccccc1)(c1ccc(Br)cc1)C(Nc1ccccc1)c1ccccc1 (configuration not stated)	39	.	.	.
Cc1cccc(-n2nnnc2S(C)(=O)=O)c1	-108*	.	25µM*	?
COc1cccc(-c2cc3c(Nc4cccc(NS(C)(=O)=O)c4)nccc3n2C)c1	-33	.	.	.
Cc1ccc(SCc2cc(=O)[nH]c(N3CCN(Cc4ccc5c(c4)OCO5)CC3)n2)cc1	-63*	3%[46.1 µM]	-23%	8%
CCCCCSc1cc(OC)c(CCN(C)C)cc1OC	-37	?	-1%	?
Cc1cc2nccc(-c3ccncc3)n2n1	-64*	5%[46.1 µM]	-7%	34%[46.1 µM]
COc1cc(-c2nc3ccccn3c2NCc2ccccc2)ccc1SC1CCCCC1	.	.	22µM*	.
SMILES	HCMV antiviral	Marburg entry inh	FMDV inh	Lassa entry inh
c1cncc(-c2nc(NCc3ccc4c(c3)OCO4)c3ccccc3n2)c1	0	.	?	.
O=C(Nc1ccn(Cc2ccc(Cl)cc2)n1)c1ccccc1	27	20%	10%	?
Cc1cc(C)n(CCNC(=O)c2cc(COc3ccc4ncccc4c3)on2)n1	0	.	13µM*	.
CCOc1ccc(NS(=O)(=O)c2ccc(NC(=O)C3CCCO3)cc2)cc1 (configuration not stated)	3	-23%	-22%	8.9µM*
Cc1ccc(C)c(N2CCN(C(=O)c3cnn(-c4ccccc4Cl)c3C3CCN(C(=O)OC(C)(C)C)CC3)CC2)c1	5	.	?	?
COc1cc(/C=C/C(=O)C2C(=O)C=C(C)OC2=O)cc(OC)c1O (configuration not stated)	-90*	1%	18µM*	-29%
Cc1ccc(NC(=O)CN2C(=O)CC(c3ccc(F)cc3)=Nc3ccccc32)cc1F	-81*	.	10%	6%[46.1 µM]
CCN(CC)C(=O)Oc1ccc2ccccc2c1Br	-89*	?	18%	?
Cc1ccccc1CN1C(=O)c2ccccc2Sc2ccc(C(=O)OCc3ccco3)cc21	10	.	-27%	-12%[46.1 µM]
CC(C)N(Cc1nccn1C)C(=O)c1cc(COc2ccc3ncccc3c2)on1	-71*	-22%[46.1 µM]	-6%	?
CC1=C(C(=O)Nc2ccc(Cl)cc2)C(c2ccccc2)n2ncc(C(=O)Nc3ccccc3)c2N1 (configuration not stated)	13	?	-14%	?
COc1ccc(CCNC(=O)c2ccc(OCc3c(C)noc3C)c(OC)c2)cc1	?	12%	-22%	?
COc1ccc(O)c(/C=N/NC(=O)c2ccc(OCc3cccc(Br)c3)cc2)c1	-97*	?	-21%	?
Cc1cc2nccc(-c3ccc(Cl)cc3Cl)n2n1	-70*	.	31%	.
COc1ccc(-c2c(C#Cc3ccsc3)c3cc(-c4ccc5c(c4)OCCO5)ccc3n2C)cc1	-3	.	-18%	.
Cc1ccc(Cl)c(NC(=O)CCl)c1Cl	?	6.3µM*	-19%	?
COc1ccc(NC(=O)C2CCCN(c3ncnc4onc(C)c34)C2)cc1OC (configuration not stated)	-14	.	?	7%[46.1 µM]
CN(CC1COc2ccccc2O1)c1nc(-c2cccnc2)nc2ccccc12 (configuration not stated)	-17	2.6µM*	25µM*	?
COC(=O)c1c(-c2ccc(OC)c(OC)c2)csc1N	19	0%	-19%	6%
C[C@H]1[C@@H](NC(=O)NCCCc2ccccc2)CC[C@@]23CCCN2C(=O)CCC[C@@H]13	-17	.	.	.
Cc1cc(NC(=O)n2ncc3c(C)cccc32)ccc1Br	87	17%[46.1 µM]	57%	3%[46.1 µM]
CCCn1c(=O)c(C(=O)NCc2ccccc2Cl)c(O)c2ccccc21	-37	1%	-14%	?

Screens deposited in PubChem BioAssay by National Center for Advancing Translational Sciences (NCATS).
